As usually defined, the inhibition is the drop in the measured response relative to a control, in per cent.

For 16 molecules, inhibition results are on record in ChEMBL document CHEMBL1961873, “Compounds: GSK PKIS; Assays: Nanosyn kinase panel” (2012).
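Note: reported values are mean percent inhibition of NEK2.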

The assay has as its target T1, Serine/threonine-protein kinase Nek2 (Homo sapiens) (UniProt P51955).
T1 sequence (whole entry): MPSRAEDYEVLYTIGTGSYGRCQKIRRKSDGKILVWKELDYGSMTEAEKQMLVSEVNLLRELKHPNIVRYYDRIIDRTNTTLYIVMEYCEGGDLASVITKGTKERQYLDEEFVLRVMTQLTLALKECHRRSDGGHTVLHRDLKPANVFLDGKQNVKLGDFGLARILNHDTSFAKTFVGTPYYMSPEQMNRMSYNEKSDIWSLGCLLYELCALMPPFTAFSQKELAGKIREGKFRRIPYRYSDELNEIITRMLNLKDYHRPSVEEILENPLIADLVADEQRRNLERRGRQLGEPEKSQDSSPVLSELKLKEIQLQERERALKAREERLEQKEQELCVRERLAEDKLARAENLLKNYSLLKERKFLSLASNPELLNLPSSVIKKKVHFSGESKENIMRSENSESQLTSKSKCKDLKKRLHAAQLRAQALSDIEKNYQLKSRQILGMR
To be noted: at 1 µM.
On to `C/C(Nc1ccc(S(N)(=O)=O)cc1)=C1/C(=O)Nc2ccccc21`, for which the inhibition is 0.19%.

With `NC(=O)Cc1ccccc1Oc1nccc(-c2c(-c3ccc(F)cc3)ncn2C2CCNCC2)n1`, the inhibition was found to be 4.35%.

`Fc1ccc(-c2ncn(CCCN3CCOCC3)c2-c2ccncc2)cc1`: the inhibition is -0.45%.

For the molecule `c1ccc(Oc2ccc(Nc3ncc(-c4ccccc4)o3)cc2)cc1`, the inhibition turned out to be 1.51%.

`COc1ccc2cc(-c3c(-c4ccncc4)nc(-c4ccc(S(C)(=O)=O)cc4C)n3C)ccc2c1`: the inhibition is 4.5%.

As to `O=C(NCC1CC1)c1ccc(-c2cccc(C(=O)NC3CC3)c2)cc1`, the inhibition amounted to 1.96%.

Regarding `O=C(Nc1ccc(Oc2ccc3[nH]c(NC(=O)c4ccccc4)nc3c2)cc1)Nc1cc(C(F)(F)F)ccc1F`, the inhibition turned out to be 3.11%.

In the case of `COc1cc2ncn(-c3cc(OCCc4ccccc4)c(C(N)=O)s3)c2cc1OC`, the inhibition came to 4.49%.

For the molecule `C[C@@H](Oc1cc(-n2cnc3ccc(OCC4CCN(C)CC4)cc32)sc1C(N)=O)c1ccccc1Cl`, the inhibition turned out to be 64.9%.

In the case of `CS(=O)(=O)CCNCc1cc(-c2cc3c(Nc4ccc(OCc5cccc(F)c5)c(Cl)c4)ncnc3s2)cs1`, the inhibition was 6.31%.

Regarding `CCc1nccc2c1nc(-c1nonc1N)n2CC`, the inhibition is 0.31%.

Take `COc1cccc(/C=N/Nc2ncnc3c2cnn3-c2cccc(OC)c2)c1`: the inhibition turned out to be 3.79%.

In the case of `COc1ccc2cc(-c3c(-c4ccncc4)nc(-c4ccc([S+](C)[O-])cc4C)n3C)ccc2c1` (stereo unspecified), the inhibition is -0.11%.

For `O=C(Nc1n[nH]c2nc(-c3ccco3)ccc12)C1CC1`, the inhibition is 1.78%.

Regarding `Cc1ccc(C(=O)NC(C)C)cc1-c1ccc(C(=O)NCC2CC2)cc1`, the inhibition was -3.6%.

As to `FC(F)(F)c1cccc(Nc2nccc(-c3cnn4nc(-c5ccccc5)ccc34)n2)c1`, the inhibition turned out to be 4.5%.
